The text below walks through data of PubChem BioAssay (NCI).

This is part of a sample that, as a whole, favours compounds with a hit. Of some 79,000 tested, about 15% had one in any assay. Unmarked numbers belong to inactive results. Activity calls are given as the source filed them. Rule as the data show it: active = growth inhibition above about 70%; inactive = the rest.

One assay in a line: NCI Yeast Anticancer Drug Screen. Data for the bub3 strain (AID 167). To be noted: S. cerevisiae bub3 mutant strain, at 5.0 µM (retest, dose inferred, filed as 0.5), active compounds read high. Summed up:
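Steps: expose the mutant yeast strain to compound; grow alongside vehicle-treated cultures; measure growth; express inhibition against the vehicle cultures.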
Consider `CC1CCN(CCOC(=O)C(c2ccccc2)C2C=CCCC2)C1C` (stereo not given), for which the growth inhibition was 16%.
As to `CC(CCCN(C)Cc1ccccc1)Nc1ccnc2cc(Cl)ccc12` (stereo not given), the growth inhibition is 86% (active).
Turning to `O=C(/C(Cl)=N/O)c1ccccc1`, the growth inhibition is 91% (active).
Turning to `CN(C)C1C[C@@H](O[Si](C)(C)C(C)(C)C)C=C1S(=O)(=O)c1ccccc1` (stereo not given in full), the growth inhibition is -14%.
On to `Nc1nnc(Cc2ccc(Br)cc2)o1`, for which the growth inhibition is 4%.
Consider `CSc1nc(C)cc(SCc2ccc(Cl)cc2Cl)n1`, for which the growth inhibition was 2%.
As for `CC[N](CC)[Ge]([CH2]C)[CH2]C.CC[N](CC)[Ge]([CH2]C)[CH2]C`, the growth inhibition is 59%.
Turning to `Cc1c(-c2ccccc2)ccnc1/C=N/NC(=S)Nc1ccc(N(C)C)cc1`, the growth inhibition was 59%.
The same measure, in the same setting: next, `Cc1cc(C)nc(NS(=O)(=O)c2ccc(Nc3c4ccccc4nc4c(C(=O)NC(CO)(CO)CO)cccc34)cc2)n1`: 4%.
On the same count and under the same terms, the same measure for `CCCC(CCC)NCCOC(=O)C(CC)c1ccccc1` (stereo not given): 7%.
In the case of `OCCc1ccc(-n2cnc3c(Nc4ccc(Cl)cc4)ncnc32)cc1`, the growth inhibition is 7%.
Same read-out and setting: the same measure for `Cc1cccc(N2C(=O)c3ccccc3C2(c2ccccc2)N2CCCCC2)c1` (stereo not given): -2%; for `CCCCN(CCO)CCNc1ccc(C)c2sc3ccccc3c(=O)c12`: 24%; for `Cc1ccc(C)c(C(=O)CCN)c1`: 7%.
In the case of `O=C1C(C(O)(C(F)(F)Cl)C(F)(F)Cl)CCCC1C(O)(C(F)(F)Cl)C(F)(F)Cl` (stereo not given), the growth inhibition was 35%.
Same read-out and setting: the same measure for `CC(C)c1cc2c(cc1O)C(O)C1(O)CCCC(C)(C)[C@H]1CC2` (stereo not given in full): 6%.
Take `CN(C)[C@@H]1C(=O)C(C(=O)NCNc2nc3n[nH]nc3c(=O)[nH]2)=C(O)[C@@]2(O)C(=O)C3=C(O)c4c(O)cccc4[C@@](C)(O)[C@H]3C[C@@H]12`: the growth inhibition is 7%.
Consider `CCOC(=O)c1csc(=S)[nH]1`, for which the growth inhibition was -6%.
As to `CC(=O)[O-].O=C(N/N=C/c1ccccc1[O-])c1ccccc1.[Zn+2]`, the growth inhibition is -10%.
For `Clc1ccc(C(CCOc2ccccc2Br)Cn2ccnc2)c(Cl)c1` (stereo not given), the growth inhibition was 89% (active).
Regarding `CCCC(C)C/C(C)=C\C(C)(C)C1CC(=O)N(CC)C1=O` (stereo not given), the growth inhibition was 4%.
As for `CSC(SC)=C1C(=O)NC(Cc2ccccc2)C1=O` (stereo not given), the growth inhibition was 1%.
The same measure, in the same setting: next, `CCCCCCSc1nc2ccc(N=Cc3ccccc3O)cc2s1`: 55%; `Cc1cc(C(=O)O)c(C)c2c1sc1ccccc12`: -11%.
In the case of `O=C(Nc1ccc(Cl)cc1)Nc1nnc2nc(C(C(=O)/C=C/c3ccccc3)c3nc4nnc(NC(=O)Nc5ccc(Cl)cc5)n4[nH]c3=O)c(=O)[nH]n12`, the growth inhibition was -11%.
For the compound `O=c1c(SSc2coc3ccccc3c2=O)coc2ccccc12`, the growth inhibition is 13%.
As for `C[n+]1c(/C=C/c2ccc(N3CCCC3)cc2)sc2ccccc21`, the growth inhibition is 46%.
In the case of `CCC(C(c1ccc(Cl)cc1)c1ccc(Cl)c(Cl)c1)[N+](=O)[O-]` (stereo not given), the growth inhibition is 19%.
In the case of `O=C1OC(C2OC(=O)C(=O)C2C(=O)c2ccc([N+](=O)[O-])cc2)C(C(=O)c2ccc([N+](=O)[O-])cc2)C1=O` (stereo not given), the growth inhibition was 5%.
As for `O=[N+]([O-])c1ccc(O)c(C2CCCCC2)c1`, the growth inhibition is 79% (active).
On to `O=C1c2ccccc2C(=O)N1/N=C\c1ccccc1[N+](=O)[O-]`, for which the growth inhibition was -3%.
As to `CC(C)(C)C(=O)CC(=O)C(F)(F)C(F)(F)C(F)(F)F.CC(C)(C)C(=O)CC(=O)C(F)(F)C(F)(F)C(F)(F)F.CC(C)(C)C(=O)CC(=O)C(F)(F)C(F)(F)C(F)(F)F.[Gd]`, the growth inhibition is -17%.
Take `Oc1ccc(N=Nc2ccccc2)cc1`: the growth inhibition was 4%.
Turning to `Cc1cc(NC(=S)SCc2ccc(F)cc2)ccc1Br`, the growth inhibition is 56%.
Turning to `OC(CN1CCc2ccccc2C1)c1ccc2ccccc2c1` (stereo not given), the growth inhibition is 36%.
Same read-out and setting: next, `O=C1C=C/C(=C(/c2ccc(O)c(O)c2)c2ccccc2S(=O)(=O)O)C=C1O`: -40%; `Cc1cc(N)c2cc(NC(=O)Nc3ccc4nc(C)cc(N)c4c3)ccc2n1`: 99% (active).
With `CC(=O)N/N=C1/CC[C@@]2(C)C(=CC[C@H]3C4CCC(C(C)CCCC(C)C)[C@@]4(C)CCC32)C1(C)C` (stereo not given in full), the growth inhibition was -10%.
`Cc1ncn(-c2ccccc2O)c1C`: the growth inhibition was -3%.
Turning to `Oc1ccc(-c2nnc(-c3ccccc3)nn2)cc1`, the growth inhibition was -47%.

The assay is the same for the next values; noted with them: S. cerevisiae bub3 mutant strain, at 50.0 µM (retest, dose inferred, filed as 5.0), active compounds read high.
For the compound `CC1CCN(CCOC(=O)C(c2ccccc2)C2C=CCCC2)C1C` (stereo not given), the growth inhibition is 50%.
As for `CC(CCCN(C)Cc1ccccc1)Nc1ccnc2cc(Cl)ccc12` (stereo not given), the growth inhibition is 99% (active).
For `O=C(/C(Cl)=N/O)c1ccccc1`, the growth inhibition was 99% (active).
As to `CN(C)C1C[C@@H](O[Si](C)(C)C(C)(C)C)C=C1S(=O)(=O)c1ccccc1` (stereo not given in full), the growth inhibition is 100% (active).
Same read-out and setting: the same measure for `Nc1nnc(Cc2ccc(Br)cc2)o1`: 6%.
For the compound `CSc1nc(C)cc(SCc2ccc(Cl)cc2Cl)n1`, the growth inhibition is 18%.
Still for that read-out and setting: the same measure for `CC[N](CC)[Ge]([CH2]C)[CH2]C.CC[N](CC)[Ge]([CH2]C)[CH2]C`: 99% (active).
Still for that read-out and setting: next, `Cc1c(-c2ccccc2)ccnc1/C=N/NC(=S)Nc1ccc(N(C)C)cc1`: 94% (active); `Cc1cc(C)nc(NS(=O)(=O)c2ccc(Nc3c4ccccc4nc4c(C(=O)NC(CO)(CO)CO)cccc34)cc2)n1`: 12%.
Same read-out and setting: the same measure for `CCCC(CCC)NCCOC(=O)C(CC)c1ccccc1` (stereo not given): 75% (active).
For the compound `OCCc1ccc(-n2cnc3c(Nc4ccc(Cl)cc4)ncnc32)cc1`, the growth inhibition is 96% (active).
For `Cc1cccc(N2C(=O)c3ccccc3C2(c2ccccc2)N2CCCCC2)c1` (stereo not given), the growth inhibition was -6%.
In the case of `CCCCN(CCO)CCNc1ccc(C)c2sc3ccccc3c(=O)c12`, the growth inhibition is 99% (active).
`Cc1ccc(C)c(C(=O)CCN)c1`: the growth inhibition was 8%.
Same read-out and setting: next, `O=C1C(C(O)(C(F)(F)Cl)C(F)(F)Cl)CCCC1C(O)(C(F)(F)Cl)C(F)(F)Cl` (stereo not given): 99% (active).
As for `CC(C)c1cc2c(cc1O)C(O)C1(O)CCCC(C)(C)[C@H]1CC2` (stereo not given in full), the growth inhibition was 99% (active).
As to `CN(C)[C@@H]1C(=O)C(C(=O)NCNc2nc3n[nH]nc3c(=O)[nH]2)=C(O)[C@@]2(O)C(=O)C3=C(O)c4c(O)cccc4[C@@](C)(O)[C@H]3C[C@@H]12`, the growth inhibition is 14%.
For `CCOC(=O)c1csc(=S)[nH]1`, the growth inhibition is 86% (active).
The same measure, in the same setting: next, `CC(=O)[O-].O=C(N/N=C/c1ccccc1[O-])c1ccccc1.[Zn+2]`: 70% (active); `Clc1ccc(C(CCOc2ccccc2Br)Cn2ccnc2)c(Cl)c1` (stereo not given): 99% (active); `CCCC(C)C/C(C)=C\C(C)(C)C1CC(=O)N(CC)C1=O` (stereo not given): 95% (active).
In the case of `CSC(SC)=C1C(=O)NC(Cc2ccccc2)C1=O` (stereo not given), the growth inhibition is 34%.
As for `CCCCCCSc1nc2ccc(N=Cc3ccccc3O)cc2s1`, the growth inhibition is 86% (active).
On the same count and under the same terms, the same measure for `Cc1cc(C(=O)O)c(C)c2c1sc1ccccc12`: -14%; for `O=C(Nc1ccc(Cl)cc1)Nc1nnc2nc(C(C(=O)/C=C/c3ccccc3)c3nc4nnc(NC(=O)Nc5ccc(Cl)cc5)n4[nH]c3=O)c(=O)[nH]n12`: 7%.
Turning to `O=c1c(SSc2coc3ccccc3c2=O)coc2ccccc12`, the growth inhibition was 94% (active).
Turning to `C[n+]1c(/C=C/c2ccc(N3CCCC3)cc2)sc2ccccc21`, the growth inhibition was 98% (active).
For `CCC(C(c1ccc(Cl)cc1)c1ccc(Cl)c(Cl)c1)[N+](=O)[O-]` (stereo not given), the growth inhibition was 38%.
The same measure, in the same setting: the same measure for `O=C1OC(C2OC(=O)C(=O)C2C(=O)c2ccc([N+](=O)[O-])cc2)C(C(=O)c2ccc([N+](=O)[O-])cc2)C1=O` (stereo not given): 39%; for `O=[N+]([O-])c1ccc(O)c(C2CCCCC2)c1`: 98% (active).
On the same count and under the same terms, the same measure for `O=C1c2ccccc2C(=O)N1/N=C\c1ccccc1[N+](=O)[O-]`: 85% (active); for `CC(C)(C)C(=O)CC(=O)C(F)(F)C(F)(F)C(F)(F)F.CC(C)(C)C(=O)CC(=O)C(F)(F)C(F)(F)C(F)(F)F.CC(C)(C)C(=O)CC(=O)C(F)(F)C(F)(F)C(F)(F)F.[Gd]`: 96% (active); for `Oc1ccc(N=Nc2ccccc2)cc1`: 98% (active).
Take `Cc1cc(NC(=S)SCc2ccc(F)cc2)ccc1Br`: the growth inhibition is 100% (active).
In the case of `OC(CN1CCc2ccccc2C1)c1ccc2ccccc2c1` (stereo not given), the growth inhibition is 93% (active).
For `O=C1C=C/C(=C(/c2ccc(O)c(O)c2)c2ccccc2S(=O)(=O)O)C=C1O`, the growth inhibition was -3%.
Turning to `Cc1cc(N)c2cc(NC(=O)Nc3ccc4nc(C)cc(N)c4c3)ccc2n1`, the growth inhibition was 99% (active).
In the case of `CC(=O)N/N=C1/CC[C@@]2(C)C(=CC[C@H]3C4CCC(C(C)CCCC(C)C)[C@@]4(C)CCC32)C1(C)C` (stereo not given in full), the growth inhibition is 70% (active).
Same read-out and setting: next, `Cc1ncn(-c2ccccc2O)c1C`: -27%; `Oc1ccc(-c2nnc(-c3ccccc3)nn2)cc1`: -19%.
